What was measured:
Assay in all cases: DAPPL (digital affinity profiling via proximity ligation, sequencing); 10 mM Tris-HCl pH 7.5, 50 mM NaCl, 1 mM DTT, 4% glycerol, room temperature, 30 min; GST-TFs on glutathione beads, 16-mer random dsDNA library, 0.1% formaldehyde crosslink after washing; high values mean tight binding
FLI1 = target: T1, FLI1 (Homo sapiens, UniProt Q01543 1-452); details: protein: recombinant; tags: N-terminal GST; dsDNA, one strand shown
T1 sequence: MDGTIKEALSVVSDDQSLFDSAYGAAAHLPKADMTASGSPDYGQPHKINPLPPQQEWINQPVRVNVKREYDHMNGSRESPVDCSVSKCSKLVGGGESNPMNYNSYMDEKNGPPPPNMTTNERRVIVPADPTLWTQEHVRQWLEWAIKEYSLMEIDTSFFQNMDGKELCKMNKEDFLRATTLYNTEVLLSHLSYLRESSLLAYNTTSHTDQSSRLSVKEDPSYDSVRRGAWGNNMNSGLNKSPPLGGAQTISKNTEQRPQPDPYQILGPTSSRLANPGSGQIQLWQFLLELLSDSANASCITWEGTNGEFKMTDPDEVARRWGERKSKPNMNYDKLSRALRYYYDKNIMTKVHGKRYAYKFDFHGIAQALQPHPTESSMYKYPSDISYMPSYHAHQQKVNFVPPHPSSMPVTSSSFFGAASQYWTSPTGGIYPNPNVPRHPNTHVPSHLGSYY
Outline: (§1)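 Human transcription factors were made in yeast as GST fusions, captured on glutathione beads and barcoded with DNA. With a tag-only sample included, the pool was incubated with 200 nmole of a random double-stranded 16-mer DNA library in Tris/NaCl/DTT/glycerol buffer at room temperature for 30 min, then crosslinked with 0.1% formaldehyde after washing, ligated by proximity, amplified and sequenced. For binding signal, each hexamer's read frequency for a factor is divided by its frequency for the tag-only sample.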

ELK1 = target: T2, ELK1 (Homo sapiens, UniProt P19419 1-428); details: protein: recombinant; tags: N-terminal GST; dsDNA, one strand shown
T2 sequence: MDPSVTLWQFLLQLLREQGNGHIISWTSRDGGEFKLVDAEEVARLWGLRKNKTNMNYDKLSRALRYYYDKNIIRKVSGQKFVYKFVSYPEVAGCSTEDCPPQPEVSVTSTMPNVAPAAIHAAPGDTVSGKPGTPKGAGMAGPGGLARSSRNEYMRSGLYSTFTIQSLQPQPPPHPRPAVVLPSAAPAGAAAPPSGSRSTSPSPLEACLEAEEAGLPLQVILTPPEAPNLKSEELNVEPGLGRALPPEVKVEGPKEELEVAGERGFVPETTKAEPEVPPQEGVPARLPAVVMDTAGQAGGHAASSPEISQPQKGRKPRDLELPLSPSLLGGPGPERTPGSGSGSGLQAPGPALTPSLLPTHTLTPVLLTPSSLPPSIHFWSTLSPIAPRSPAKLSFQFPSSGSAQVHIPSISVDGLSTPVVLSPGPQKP
Outline: as §1

GABPA = target: T3, GABPA (Homo sapiens, UniProt Q06546 1-454); details: protein: recombinant; tags: N-terminal GST; dsDNA, one strand shown
T3 sequence: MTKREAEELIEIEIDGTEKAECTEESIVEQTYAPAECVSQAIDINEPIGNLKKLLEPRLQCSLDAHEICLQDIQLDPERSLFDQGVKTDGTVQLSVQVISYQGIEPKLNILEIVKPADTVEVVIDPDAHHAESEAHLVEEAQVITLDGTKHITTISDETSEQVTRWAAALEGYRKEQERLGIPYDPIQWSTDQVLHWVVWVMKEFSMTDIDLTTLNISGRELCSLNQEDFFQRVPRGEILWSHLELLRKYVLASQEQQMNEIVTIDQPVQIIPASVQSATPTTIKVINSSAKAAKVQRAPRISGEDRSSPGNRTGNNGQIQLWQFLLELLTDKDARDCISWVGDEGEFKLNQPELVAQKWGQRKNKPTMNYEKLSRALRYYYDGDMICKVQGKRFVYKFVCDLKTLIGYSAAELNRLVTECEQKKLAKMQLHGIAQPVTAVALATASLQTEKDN
Outline: as §1

ELF1 = ELF1 (Homo sapiens, UniProt P32519 1-619); details: protein: recombinant; tags: N-terminal GST; dsDNA, one strand shown
Outline: as §1

EHF = target: T4, EHF (Homo sapiens, UniProt Q9NZC4 1-300); details: protein: recombinant; tags: N-terminal GST; dsDNA, one strand shown
T4 sequence: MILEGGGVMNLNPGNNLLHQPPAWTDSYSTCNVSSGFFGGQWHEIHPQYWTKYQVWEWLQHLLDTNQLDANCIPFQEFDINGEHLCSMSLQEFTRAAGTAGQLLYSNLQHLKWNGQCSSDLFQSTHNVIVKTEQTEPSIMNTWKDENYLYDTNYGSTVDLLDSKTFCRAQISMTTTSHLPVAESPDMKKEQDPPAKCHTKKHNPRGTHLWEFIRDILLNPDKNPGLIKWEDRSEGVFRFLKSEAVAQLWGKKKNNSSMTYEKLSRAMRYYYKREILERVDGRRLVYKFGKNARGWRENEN
Outline: as §1

SPIB = SPIB (Homo sapiens, UniProt Q01892 1-262); details: protein: recombinant; tags: N-terminal GST; dsDNA, one strand shown
Outline: as §1

HSF1 = HSF1 (Homo sapiens, UniProt Q00613 1-529); details: protein: recombinant; tags: N-terminal GST; chain copies: 3; dsDNA, one strand shown
Outline: as §1

ELF4 = ELF4 (Homo sapiens, UniProt Q99607 1-663); details: protein: recombinant; tags: N-terminal GST; dsDNA, one strand shown
Outline: as §1

ELK4 = target: T5, ELK4 (Homo sapiens, UniProt P28324-2 1-405); details: protein: recombinant; tags: N-terminal GST; dsDNA, one strand shown
T5 sequence: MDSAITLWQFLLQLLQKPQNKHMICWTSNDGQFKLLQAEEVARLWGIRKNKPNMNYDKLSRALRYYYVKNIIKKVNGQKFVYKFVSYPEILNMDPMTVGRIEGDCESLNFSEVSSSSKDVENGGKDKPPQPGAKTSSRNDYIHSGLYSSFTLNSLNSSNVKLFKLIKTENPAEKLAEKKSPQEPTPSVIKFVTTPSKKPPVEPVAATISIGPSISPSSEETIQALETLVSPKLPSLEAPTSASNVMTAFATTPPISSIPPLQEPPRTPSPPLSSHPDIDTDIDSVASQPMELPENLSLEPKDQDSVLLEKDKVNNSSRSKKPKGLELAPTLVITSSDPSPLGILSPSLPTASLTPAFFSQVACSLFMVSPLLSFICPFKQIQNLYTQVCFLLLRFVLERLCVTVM
Outline: as §1

ETV2 = target: T6, ETV2 (Homo sapiens, UniProt O00321 1-342); details: protein: recombinant; tags: N-terminal GST; dsDNA, one strand shown
T6 sequence: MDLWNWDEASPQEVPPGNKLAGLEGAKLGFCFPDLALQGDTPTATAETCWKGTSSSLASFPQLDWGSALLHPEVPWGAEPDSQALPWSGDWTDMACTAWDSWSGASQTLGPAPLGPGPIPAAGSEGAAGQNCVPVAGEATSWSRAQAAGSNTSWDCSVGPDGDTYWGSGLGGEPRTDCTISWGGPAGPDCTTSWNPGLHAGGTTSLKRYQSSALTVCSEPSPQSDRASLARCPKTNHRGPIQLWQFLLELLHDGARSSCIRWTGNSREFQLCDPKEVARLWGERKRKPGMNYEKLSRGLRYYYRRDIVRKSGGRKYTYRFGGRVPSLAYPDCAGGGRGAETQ
Outline: as §1

ETV1 = ETV1 (Homo sapiens, UniProt P50549 1-477); details: protein: recombinant; tags: N-terminal GST; dsDNA, one strand shown
Outline: as §1

ERF = target: T7, ERF (Homo sapiens, UniProt P50548 1-548); details: protein: recombinant; tags: N-terminal GST; dsDNA, one strand shown
T7 sequence: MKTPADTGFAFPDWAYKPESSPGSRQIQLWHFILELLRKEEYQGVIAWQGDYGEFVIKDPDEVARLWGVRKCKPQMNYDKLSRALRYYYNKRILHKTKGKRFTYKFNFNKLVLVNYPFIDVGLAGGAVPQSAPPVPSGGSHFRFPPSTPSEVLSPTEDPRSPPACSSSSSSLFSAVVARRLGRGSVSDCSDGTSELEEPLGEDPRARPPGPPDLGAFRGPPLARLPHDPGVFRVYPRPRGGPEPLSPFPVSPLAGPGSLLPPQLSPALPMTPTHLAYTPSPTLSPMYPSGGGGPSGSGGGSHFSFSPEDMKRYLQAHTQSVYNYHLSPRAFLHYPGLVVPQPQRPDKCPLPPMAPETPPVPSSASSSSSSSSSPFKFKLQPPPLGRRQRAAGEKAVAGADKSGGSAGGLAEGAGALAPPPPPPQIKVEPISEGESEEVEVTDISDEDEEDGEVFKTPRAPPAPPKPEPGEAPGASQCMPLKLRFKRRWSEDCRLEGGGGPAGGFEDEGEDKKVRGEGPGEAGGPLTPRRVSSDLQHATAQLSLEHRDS
Outline: as §1

ETV3L = target: T8, ETV3L (Homo sapiens, UniProt Q6ZN32 1-361); details: protein: recombinant; tags: N-terminal GST; dsDNA, one strand shown
T8 sequence: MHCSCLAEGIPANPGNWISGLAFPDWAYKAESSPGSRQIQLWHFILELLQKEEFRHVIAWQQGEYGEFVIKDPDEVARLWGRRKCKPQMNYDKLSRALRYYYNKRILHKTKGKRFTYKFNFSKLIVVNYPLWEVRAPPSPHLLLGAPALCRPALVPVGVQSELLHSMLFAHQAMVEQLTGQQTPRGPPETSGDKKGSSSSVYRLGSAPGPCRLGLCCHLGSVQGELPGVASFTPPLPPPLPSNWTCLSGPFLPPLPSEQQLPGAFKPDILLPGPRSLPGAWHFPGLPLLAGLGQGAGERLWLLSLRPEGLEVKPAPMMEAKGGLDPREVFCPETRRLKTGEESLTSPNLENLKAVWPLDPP
Outline: as §1

ETS2 = target: T9, ETS2 (Homo sapiens, UniProt P15036 1-469); details: protein: recombinant; tags: N-terminal GST; dsDNA, one strand shown
T9 sequence: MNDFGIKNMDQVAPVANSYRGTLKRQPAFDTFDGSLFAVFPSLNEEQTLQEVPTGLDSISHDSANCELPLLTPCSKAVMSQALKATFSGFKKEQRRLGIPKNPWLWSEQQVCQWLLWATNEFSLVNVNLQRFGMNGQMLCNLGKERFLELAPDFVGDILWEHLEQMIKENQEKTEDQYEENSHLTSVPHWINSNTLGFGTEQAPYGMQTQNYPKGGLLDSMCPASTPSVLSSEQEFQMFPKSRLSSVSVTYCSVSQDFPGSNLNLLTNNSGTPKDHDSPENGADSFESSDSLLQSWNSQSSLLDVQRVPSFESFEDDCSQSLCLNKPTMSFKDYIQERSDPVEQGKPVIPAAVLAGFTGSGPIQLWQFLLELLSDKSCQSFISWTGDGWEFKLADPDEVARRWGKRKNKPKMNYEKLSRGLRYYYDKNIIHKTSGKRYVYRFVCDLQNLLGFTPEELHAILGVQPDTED
Outline: as §1

ETV7 = target: T10, ETV7 (Homo sapiens, UniProt Q9Y603 1-341); details: protein: recombinant; tags: N-terminal GST; dsDNA, one strand shown
T10 sequence: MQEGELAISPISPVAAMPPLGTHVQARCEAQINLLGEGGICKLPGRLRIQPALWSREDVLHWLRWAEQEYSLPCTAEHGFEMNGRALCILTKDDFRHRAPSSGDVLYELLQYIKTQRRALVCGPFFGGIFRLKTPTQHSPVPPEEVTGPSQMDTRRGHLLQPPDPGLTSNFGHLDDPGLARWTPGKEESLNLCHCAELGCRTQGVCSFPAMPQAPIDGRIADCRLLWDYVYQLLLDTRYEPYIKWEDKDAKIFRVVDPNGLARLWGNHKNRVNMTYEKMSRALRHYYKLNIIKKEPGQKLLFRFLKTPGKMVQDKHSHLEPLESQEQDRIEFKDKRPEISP
Outline: as §1

ETV3 = target: T11, ETV3 (Homo sapiens, UniProt P41162-2 1-143); details: protein: recombinant; tags: N-terminal GST; dsDNA, one strand shown
T11 sequence: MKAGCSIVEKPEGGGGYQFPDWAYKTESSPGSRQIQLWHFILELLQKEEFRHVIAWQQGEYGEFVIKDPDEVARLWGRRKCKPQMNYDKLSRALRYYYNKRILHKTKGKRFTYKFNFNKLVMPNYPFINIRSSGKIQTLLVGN
Outline: as §1

ETV6 = ETV6 (Homo sapiens, UniProt P41212 1-452); details: protein: recombinant; tags: N-terminal GST; dsDNA, one strand shown
Outline: as §1

Sequence of ETV6 (P41212 whole entry): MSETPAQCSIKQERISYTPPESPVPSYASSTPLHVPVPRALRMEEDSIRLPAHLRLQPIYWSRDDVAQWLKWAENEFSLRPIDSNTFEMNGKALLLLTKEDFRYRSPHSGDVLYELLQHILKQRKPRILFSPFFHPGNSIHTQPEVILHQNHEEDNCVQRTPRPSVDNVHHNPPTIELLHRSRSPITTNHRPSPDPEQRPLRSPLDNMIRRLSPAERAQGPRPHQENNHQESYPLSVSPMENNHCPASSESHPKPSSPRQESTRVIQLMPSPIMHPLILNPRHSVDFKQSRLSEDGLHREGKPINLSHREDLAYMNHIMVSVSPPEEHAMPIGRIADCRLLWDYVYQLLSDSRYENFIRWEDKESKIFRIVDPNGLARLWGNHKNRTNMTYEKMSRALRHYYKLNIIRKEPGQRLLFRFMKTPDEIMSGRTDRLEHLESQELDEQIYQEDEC
Sequence of HSF1 (Q00613 whole entry): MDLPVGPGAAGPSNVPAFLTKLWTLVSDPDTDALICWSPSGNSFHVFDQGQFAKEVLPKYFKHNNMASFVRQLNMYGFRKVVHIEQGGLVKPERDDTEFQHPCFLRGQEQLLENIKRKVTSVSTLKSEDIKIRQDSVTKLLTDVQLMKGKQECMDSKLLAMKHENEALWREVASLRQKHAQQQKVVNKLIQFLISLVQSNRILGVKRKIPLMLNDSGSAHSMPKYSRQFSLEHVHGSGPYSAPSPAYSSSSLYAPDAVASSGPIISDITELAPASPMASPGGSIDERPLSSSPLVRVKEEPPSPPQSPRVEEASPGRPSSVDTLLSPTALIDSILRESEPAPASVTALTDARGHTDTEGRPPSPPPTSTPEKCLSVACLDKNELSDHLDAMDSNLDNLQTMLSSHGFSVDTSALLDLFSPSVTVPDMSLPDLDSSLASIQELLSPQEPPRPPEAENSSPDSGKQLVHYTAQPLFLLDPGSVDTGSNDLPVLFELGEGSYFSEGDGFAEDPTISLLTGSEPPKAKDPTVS
Sequence of ELF1 (P32519 whole entry): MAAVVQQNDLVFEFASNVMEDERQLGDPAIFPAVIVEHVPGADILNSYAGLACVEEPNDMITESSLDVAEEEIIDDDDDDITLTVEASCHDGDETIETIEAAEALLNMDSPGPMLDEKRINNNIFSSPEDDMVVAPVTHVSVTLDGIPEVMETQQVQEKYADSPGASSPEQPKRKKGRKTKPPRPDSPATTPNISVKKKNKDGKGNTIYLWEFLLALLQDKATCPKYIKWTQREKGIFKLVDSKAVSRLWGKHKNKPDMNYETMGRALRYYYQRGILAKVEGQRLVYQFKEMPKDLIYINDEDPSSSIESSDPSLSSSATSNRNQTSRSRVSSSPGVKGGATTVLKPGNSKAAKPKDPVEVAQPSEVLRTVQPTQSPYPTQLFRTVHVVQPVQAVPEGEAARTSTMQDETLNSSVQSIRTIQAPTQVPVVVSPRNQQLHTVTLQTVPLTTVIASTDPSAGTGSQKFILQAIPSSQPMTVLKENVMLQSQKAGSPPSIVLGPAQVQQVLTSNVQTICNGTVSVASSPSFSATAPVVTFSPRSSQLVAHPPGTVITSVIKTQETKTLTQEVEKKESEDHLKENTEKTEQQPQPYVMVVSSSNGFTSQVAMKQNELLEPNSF
Sequence of SPIB (Q01892 whole entry): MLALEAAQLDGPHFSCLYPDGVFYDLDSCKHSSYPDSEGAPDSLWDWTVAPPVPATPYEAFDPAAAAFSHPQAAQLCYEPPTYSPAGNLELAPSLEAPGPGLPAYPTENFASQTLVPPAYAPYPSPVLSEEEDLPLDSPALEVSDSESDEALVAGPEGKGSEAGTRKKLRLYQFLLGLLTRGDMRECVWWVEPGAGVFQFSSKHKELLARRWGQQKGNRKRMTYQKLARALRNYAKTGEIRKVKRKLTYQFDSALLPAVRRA
Sequence of ELF4 (Q99607 whole entry): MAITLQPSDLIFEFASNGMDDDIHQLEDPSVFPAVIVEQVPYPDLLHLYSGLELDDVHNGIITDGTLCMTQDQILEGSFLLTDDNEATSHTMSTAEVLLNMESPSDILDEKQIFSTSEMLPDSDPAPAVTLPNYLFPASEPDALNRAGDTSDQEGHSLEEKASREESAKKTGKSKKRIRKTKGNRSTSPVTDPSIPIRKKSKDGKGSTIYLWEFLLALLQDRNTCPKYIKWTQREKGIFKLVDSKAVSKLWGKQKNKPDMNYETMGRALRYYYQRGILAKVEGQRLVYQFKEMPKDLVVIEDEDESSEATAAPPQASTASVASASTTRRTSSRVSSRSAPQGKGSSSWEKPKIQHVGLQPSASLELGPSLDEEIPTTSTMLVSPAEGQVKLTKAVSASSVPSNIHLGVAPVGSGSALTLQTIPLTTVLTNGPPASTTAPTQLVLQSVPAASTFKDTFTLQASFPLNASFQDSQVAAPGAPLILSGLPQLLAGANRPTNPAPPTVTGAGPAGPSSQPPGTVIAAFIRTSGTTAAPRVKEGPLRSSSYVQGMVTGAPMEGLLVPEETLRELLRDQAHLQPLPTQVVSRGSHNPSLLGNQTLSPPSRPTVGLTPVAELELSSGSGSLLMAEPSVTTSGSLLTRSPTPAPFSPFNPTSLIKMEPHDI
Sequence of ETV1 (P50549 whole entry): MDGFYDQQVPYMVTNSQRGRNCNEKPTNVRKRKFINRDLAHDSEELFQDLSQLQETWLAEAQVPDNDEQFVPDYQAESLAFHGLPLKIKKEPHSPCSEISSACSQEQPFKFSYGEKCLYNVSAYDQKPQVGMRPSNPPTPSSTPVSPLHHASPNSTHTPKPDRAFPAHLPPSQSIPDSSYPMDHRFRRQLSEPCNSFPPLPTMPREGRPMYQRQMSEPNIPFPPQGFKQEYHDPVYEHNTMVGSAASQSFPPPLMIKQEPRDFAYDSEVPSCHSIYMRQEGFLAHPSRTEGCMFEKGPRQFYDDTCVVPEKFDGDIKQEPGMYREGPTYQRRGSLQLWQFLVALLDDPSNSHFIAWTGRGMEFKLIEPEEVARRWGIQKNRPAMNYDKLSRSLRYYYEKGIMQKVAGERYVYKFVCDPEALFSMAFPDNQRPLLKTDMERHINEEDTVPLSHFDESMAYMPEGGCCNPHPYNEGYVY

## TCAGCT
FLI1
  binding signal: 1.09 fold enrichment (6-mer frequency, TF over GST control)
ELK1
  binding signal: 1 fold enrichment (6-mer frequency, TF over GST control)
GABPA
  binding signal: 1.04 fold enrichment (6-mer frequency, TF over GST control)
ELF1
  binding signal: 1.12 fold enrichment (6-mer frequency, TF over GST control)
EHF
  binding signal: 1.11 fold enrichment (6-mer frequency, TF over GST control)
SPIB
  binding signal: 1.09 fold enrichment (6-mer frequency, TF over GST control)
HSF1
  binding signal: 1.07 fold enrichment (6-mer frequency, TF over GST control)
ELF4
  binding signal: 1.03 fold enrichment (6-mer frequency, TF over GST control)
ELK4
  binding signal: 1.14 fold enrichment (6-mer frequency, TF over GST control)
ETV2
  binding signal: 1.11 fold enrichment (6-mer frequency, TF over GST control)
ETV1
  binding signal: 1.14 fold enrichment (6-mer frequency, TF over GST control)
ERF
  binding signal: 1.09 fold enrichment (6-mer frequency, TF over GST control)
ETV3L
  binding signal: 1.09 fold enrichment (6-mer frequency, TF over GST control)
ETS2
  binding signal: 1.14 fold enrichment (6-mer frequency, TF over GST control)
ETV7
  binding signal: 1.01 fold enrichment (6-mer frequency, TF over GST control)
ETV3
  binding signal: 1.05 fold enrichment (6-mer frequency, TF over GST control)
ETV6
  binding signal: 1.04 fold enrichment (6-mer frequency, TF over GST control)

From article PMC7862700, “An all-to-all approach to the identification of sequence-specific readers for epigenetic DNA modifications on cytosine”
